# Source: PubChem BioAssay (NCATS)
# Inconclusive results are not listed. A call without a number means that no potency is given here. A number with no mark means an inactive call. Active and inactive are the calls of the source. Calls follow the shape of the dose curve; as a rule, active = well fitted cell-killing curve with a large enough effect; inconclusive = small, poorly fitted or top-dose-only effect, or effect the other way; inactive = flat fitted curve, though single readings scatter.
# Legend:
# Assay in all cases: Primary qHTS to identify gynecologic anti-cancer compounds using libraries of approved drugs and bioactive compounds (AID 1345084); also: nearly all actives have a fitted effect of over 55% in size
# Settings in all cases: Gynecologic cancer cell panel viability, ATPlite luminescence, 48 h; series mostly up to 57.5 µM
# [1] = tested on: PA-1
# In short: (§1)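 48 h compound exposure at 37 C, 5% CO2; five-point qHTS. ATPlite luminescence readout of cell ATP.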
# [2] = tested on: SKOV3
# In short: as §1
# [3] = tested on: Tov-21-G
# In short: as §1
# [4] = tested on: Tov112D
# In short: as §1
# Potency is read from the fitted curve at half-maximal effect.
smiles,measurement,setting,value
O=C(CCc1nnc2n(Cc3ccc(Cl)cc3)c(=O)c3ccccc3n12)NCCC1=CCCCC1,Potency,[1],inactive
same,Potency,[2],inactive
same,Potency,[3],inactive
same,Potency,[4],inactive
O=C1OCc2cc3cccc(O[C@@H]4O[C@H](CO)[C@@H](O)[C@H](O)[C@H]4O)c3c(O)c21,Potency,[1],inactive
same,Potency,[2],inactive
same,Potency,[3],inactive
same,Potency,[4],inactive
COc1c(C)c(OCC(O)C(C)(C)O)cc2c1COC2=O (centres undefined),Potency,[1],inactive
same,Potency,[2],inactive
same,Potency,[3],inactive
same,Potency,[4],inactive
COc1cccc2cc3c(c(O[C@@H]4O[C@H](CO[C@@H]5O[C@H](CO)[C@@H](O)[C@H](O)[C@H]5O)[C@@H](O)[C@H](O)[C@H]4O)c12)C(C)OC3=O (some centres undefined),Potency,[1],inactive
same,Potency,[2],inactive
same,Potency,[3],inactive
same,Potency,[4],inactive
COc1ccc(C2COc3cc(O)ccc3C2)c(O)c1 (centres undefined),Potency,[1],inactive
same,Potency,[2],inactive
same,Potency,[3],inactive
same,Potency,[4],inactive
COC(=O)c1ccnc(-c2cc(C(=O)NCCc3ccccc3)ccn2)c1,Potency,[1],inactive
same,Potency,[2],inactive
same,Potency,[3],inactive
same,Potency,[4],inactive
CC1(C)CCCC2(C)C(C(=O)O)=CCC12 (centres undefined),Potency,[1],inactive
same,Potency,[2],inactive
same,Potency,[3],inactive
Cc1cc(Nc2nc(NC(C)c3ncc(F)cn3)ncc2Cl)n[nH]1 (centres undefined),Potency,[1],inactive
same,Potency,[2],inactive
same,Potency,[3],inactive
same,Potency,[4],inactive
CC1=C(C)C(=O)OC(C(C)C2CCC3C4CC=C5CC(OC6OC(COC7OC(CO)C(O)C(O)C7O)C(O)C(O)C6O)CC(O)C5(C)C4CCC23C)C1 (centres undefined),Potency,[1],inactive
same,Potency,[2],inactive
same,Potency,[3],inactive
same,Potency,[4],inactive
COc1ccc(-c2ccc3c(N4CCOCC4)nc(N4CC(C)OC(C)C4)nc3n2)cc1CO (centres undefined),Potency,[1],2510 nM (active)
same,Potency,[2],794 nM (active)
same,Potency,[3],1260 nM (active)
CC12CCC(OC3OC(CO)C(O)C(OC4OC(CO)C(O)C(O)C4O)C3O)CC1=CCC1C2CCC2(C)/C(=C3/COC(=O)C3)CCC12O (centres undefined),Potency,[1],inactive
same,Potency,[2],inactive
same,Potency,[3],inactive
CC(/C=C/C1=CC2=CC(=O)C(C)(O)C(O)C2=CO1)=C\C(C)CCO (centres undefined),Potency,[1],inactive
same,Potency,[2],inactive
same,Potency,[3],inactive
same,Potency,[4],inactive
CC1=C(C(=O)OCc2ccccc2)C(c2ccc(-c3ccccc3)cc2)NC(=O)N1CCCCCC(=O)O (centres undefined),Potency,[1],inactive
same,Potency,[2],inactive
same,Potency,[3],inactive
same,Potency,[4],inactive
CC1CCC2(C(=O)O)CCC3(C)C(=CCC4C5(C)CCC(OC(=O)/C=C/c6ccccc6)C(C)(C)C5CCC43C)C2C1C (centres undefined),Potency,[1],inactive
same,Potency,[2],inactive
same,Potency,[3],inactive
same,Potency,[4],inactive
C[C@@H]1O[C@@H](OC[C@H]2O[C@@H](OC(CCCCc3ccc(O)cc3)CCc3ccc(O)cc3)[C@H](O)[C@@H](O)[C@@H]2O)[C@H](O)[C@H](O)[C@H]1O (some centres undefined),Potency,[1],inactive
same,Potency,[2],inactive
same,Potency,[3],inactive
same,Potency,[4],inactive
CC(=O)O[C@@H]1[C@@H](O)[C@H](C)O[C@@H](O[C@H]2[C@@H]3C=CO[C@@H](O[C@@H]4O[C@H](CO)[C@@H](O)[C@H](O)[C@H]4O)[C@@H]3[C@@]3(CO)O[C@@H]23)[C@@H]1OC(=O)/C=C/c1ccccc1,Potency,[1],inactive
same,Potency,[2],inactive
same,Potency,[3],inactive
same,Potency,[4],inactive
OC/C=C/C=C/[C@H]1Cc2cc(O)cc(O)c2O1,Potency,[1],inactive
same,Potency,[2],inactive
same,Potency,[3],inactive
same,Potency,[4],inactive
CC1=CC(=O)C2(OC3OC(C)C(O)C(OC(=O)/C=C/c4ccccc4)C3O)C=COC(OC3OC(CO)C(O)C(O)C3O)C12 (centres undefined),Potency,[1],inactive
same,Potency,[2],inactive
same,Potency,[3],inactive
same,Potency,[4],inactive
Cn1c2ccc(F)cc2c2c(C(=O)N3CCCC3)cn(-c3ccccc3)c(=O)c21,Potency,[1],inactive
same,Potency,[2],inactive
same,Potency,[3],inactive
same,Potency,[4],inactive
C=C1CCC2C(C(C)(C)O)CCC2(C)CC(O)C(=C)CCC1O (centres undefined),Potency,[1],inactive
same,Potency,[2],inactive
same,Potency,[3],inactive
same,Potency,[4],inactive
CC1OC(OCC2OC(OC3CCC4(C)C(CCC5(C)C4CC=C4C6CC(C)(C)CCC6(C(=O)OC6OC(CO)C(O)C(O)C6O)CCC45C)C3(C)CO)C(O)C(O)C2O)C(O)C(O)C1O (centres undefined),"activity change, negative = cytotoxicity",[1],-0.107% [at 11.6 µM]
same,"activity change, negative = cytotoxicity",[2],24.6% [at 11.6 µM]
same,"activity change, negative = cytotoxicity",[3],2.94% [at 11.6 µM]
same,"activity change, negative = cytotoxicity",[4],-1.29% [at 11.6 µM]
CC(=O)OC[C@H]1O[C@H](O[C@]2(CO)O[C@H](CO)[C@@H](OC(=O)/C=C/c3ccccc3)[C@@H]2O)[C@H](O)[C@@H](O)[C@@H]1O,Potency,[1],inactive
same,Potency,[2],inactive
same,Potency,[3],inactive
same,Potency,[4],inactive
CC(=O)O[C@@H]1[C@H](O[C@@H]2O[C@@H](CO)[C@H](O)[C@H]2O)[C@@H](O[C@@H]2O[C@@H](C)[C@H](O[C@@H]3OC[C@@H](O)[C@H](O)[C@H]3O)[C@@H](O)[C@H]2O)[C@H](OC(=O)[C@]23CCC(C)(C)C[C@H]2C2=CCC4[C@@]5(C)CC[C@H](O[C@@H]6O[C@H](C(=O)O)[C@@H](O)[C@H](O)[C@H]6O[C@@H]6O[C@H](CO)[C@H](O)[C@H](O)[C@H]6O)[C@@](C)(C=O)C5CC[C@@]4(C)[C@]2(C)CC3)O[C@@H]1C (some centres undefined),"activity change, negative = cytotoxicity",[1],11.1% [at 6.55 µM]
same,"activity change, negative = cytotoxicity",[2],0% [at 6.55 µM]
same,"activity change, negative = cytotoxicity",[3],4.85% [at 6.55 µM]
same,"activity change, negative = cytotoxicity",[4],12.7% [at 6.55 µM]
